# This is one part of a sample in which the strongest signals are shown more often than they occur.
# B1: Gal 1 (Canis lupus) (protein)
# chain: MACGLVASNLSLKPGQCLRVQCEVVPEAKSFVLNLGKDGDNLCLHFNPRFEAHGDVNTIVCNSKDGGAWGEELRESAFPFQPGTVTEVCISFDQADLTIKLPDGYTFKFPNRLNLEAISYLAADGDMKIKCLAFD
# How the values were obtained:
# Assay in all cases: glycan array binding signal (z-score within array); higher = stronger binding
# Conditions in all cases: glycan notation: IUPAC condensed, linker removed
# Fuc(a1-2)Gal(b1-3)GalNAc = target: Fuc(a1-2)Gal(b1-3)GalNAc
# Method in brief: (§1)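 Glycan array data came from 3228 arrays in the Consortium for Functional Glycomics database, and only arrays with an available protein sequence were kept. Glycan names were put into IUPAC-condensed notation, and columns mapping to the same glycan were averaged. The binding signal is a within-array Z-score, averaged across arrays of one protein sequence run at different concentrations or buffers and across linkers. A negative Z-score can be read as non-binding.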
# [1] = target: Fuc(a1-2)Gal(b1-3)GalNAc(b1-3)Gal
# Method in brief: as §1
# [2] = target: Fuc(a1-2)Gal(b1-3)GlcNAc(b1-3)[Fuc(a1-3)[Gal(b1-4)]GlcNAc(b1-6)]Gal(b1-4)Glc
# Method in brief: as §1
# [3] = target: Fuc(a1-2)Gal(b1-4)GlcNAc(b1-3)Gal(b1-4)GlcNAc(b1-3)Gal(b1-4)GlcNAc
# Method in brief: as §1
# Fuc(a1-2)Gal6S(b1-4)Glc = target: Fuc(a1-2)Gal6S(b1-4)Glc
# Method in brief: as §1
# [4] = target: Gal(a1-3)Gal(b1-3)[Fuc(a1-4)]GlcNAc(b1-2)Man(a1-3)[Gal(a1-3)Gal(b1-3)[Fuc(a1-4)]GlcNAc(b1-2)Man(a1-6)]Man(b1-4)GlcNAc(b1-4)GlcNAc
# Method in brief: as §1
# [5] = target: Gal(b1-3)Gal(b1-4)GlcNAc(b1-2)Man(a1-3)[Gal(b1-3)Gal(b1-4)GlcNAc(b1-2)Man(a1-6)]Man(b1-4)GlcNAc(b1-4)GlcNAc
# Method in brief: as §1
# [6] = target: Gal(b1-3)GalNAc(b1-3)Gal(a1-4)Gal(b1-4)Glc
# Method in brief: as §1
# [7] = target: Gal(b1-3)GalNAc(b1-4)Gal(b1-4)Glc
# Method in brief: as §1
# [8] = target: Gal(b1-4)GlcNAc(a1-6)Gal(b1-4)GlcNAc
# Method in brief: as §1
# [9] = target: Gal(b1-4)GlcNAc(b1-2)Man(a1-3)Man(b1-4)GlcNAc(b1-4)GlcNAc
# Method in brief: as §1
# [10] = target: Gal(b1-4)GlcNAc(b1-2)[Gal(b1-4)GlcNAc(b1-4)]Man(a1-3)[Gal(b1-4)GlcNAc(b1-2)Man(a1-6)]Man(b1-4)GlcNAc(b1-4)GlcNAc
# Method in brief: as §1
# [11] = target: Gal(b1-4)GlcNAc(b1-2)[Gal(b1-4)GlcNAc(b1-4)]Man(a1-3)[Gal(b1-4)GlcNAc(b1-2)[Gal(b1-4)GlcNAc(b1-6)]Man(a1-6)]Man(b1-4)GlcNAc(b1-4)GlcNAc
# Method in brief: as §1
# Gal3S(b1-3)GlcNAc = target: Gal3S(b1-3)GlcNAc
# Method in brief: as §1
# Gal3S(b1-4)GlcNAc6S = target: Gal3S(b1-4)GlcNAc6S
# Method in brief: as §1
# [12] = target: Gal3S(b1-4)[Fuc(a1-3)]Glc6S
# Method in brief: as §1
# GalNAc(a1-3)GalNAc = target: GalNAc(a1-3)GalNAc
# Method in brief: as §1
# Glc(b1-6)Glc = target: Glc(b1-6)Glc
# Method in brief: as §1
# GlcA(b1-3)GlcNAc = target: GlcA(b1-3)GlcNAc
# Method in brief: as §1
# [13] = target: GlcNAc(a1-4)Gal(b1-4)GlcNAc(b1-3)Gal(b1-4)Glc
# Method in brief: as §1
# GlcNAc(b1-6)GalNAc = target: GlcNAc(b1-6)GalNAc
# Method in brief: as §1
# [14] = target: Neu5Ac(a2-3)Gal(b1-3)GalNAc6S
# Method in brief: as §1
# [15] = target: Neu5Ac(a2-3)Gal(b1-3)GlcNAc(b1-3)Gal(b1-4)GlcNAc
# Method in brief: as §1
# [16] = target: Neu5Ac(a2-3)Gal(b1-3)GlcNAc6S
# Method in brief: as §1
# [17] = target: Neu5Ac(a2-3)Gal(b1-4)GlcNAc(b1-2)Man(a1-3)[GlcNAc(b1-2)Man(b1-4)GlcNAc(b1-2)Man(a1-6)]Man(b1-4)GlcNAc(b1-4)GlcNAc
# Method in brief: as §1
# [18] = target: Neu5Ac(a2-3)Gal(b1-4)[Fuc(a1-3)]GlcNAc(b1-6)[Gal(b1-3)]GalNAc
# Method in brief: as §1
# [19] = target: Neu5Ac(a2-3)Gal6S(b1-4)[Fuc(a1-3)]GlcNAc
# Method in brief: as §1
# [20] = target: Neu5Ac(a2-3)GalNAc(b1-4)GlcNAc
# Method in brief: as §1
# [21] = target: Neu5Ac(a2-3)[GalNAc(b1-4)]Gal(b1-4)Glc
# Method in brief: as §1
# Neu5Ac(a2-6)Gal = target: Neu5Ac(a2-6)Gal
# Method in brief: as §1
binder,measurement,setting,value
B1,glycan array binding signal (z-score),Fuc(a1-2)Gal(b1-3)GalNAc,-0.289
same,glycan array binding signal (z-score),[1],-0.33
same,glycan array binding signal (z-score),[2],0.066
same,glycan array binding signal (z-score),[3],0.432
same,glycan array binding signal (z-score),Fuc(a1-2)Gal6S(b1-4)Glc,-0.234
same,glycan array binding signal (z-score),[4],-0.274
same,glycan array binding signal (z-score),[5],6.47
same,glycan array binding signal (z-score),[6],-0.328
same,glycan array binding signal (z-score),[7],-0.297
same,glycan array binding signal (z-score),[8],2.97
same,glycan array binding signal (z-score),[9],1.75
same,glycan array binding signal (z-score),[10],5.5
same,glycan array binding signal (z-score),[11],6.78
same,glycan array binding signal (z-score),Gal3S(b1-3)GlcNAc,3.33
same,glycan array binding signal (z-score),Gal3S(b1-4)GlcNAc6S,4.69
same,glycan array binding signal (z-score),[12],-0.286
same,glycan array binding signal (z-score),GalNAc(a1-3)GalNAc,-0.323
same,glycan array binding signal (z-score),Glc(b1-6)Glc,-0.343
same,glycan array binding signal (z-score),GlcA(b1-3)GlcNAc,-0.294
same,glycan array binding signal (z-score),[13],-0.318
same,glycan array binding signal (z-score),GlcNAc(b1-6)GalNAc,-0.33
same,glycan array binding signal (z-score),[14],-0.333
same,glycan array binding signal (z-score),[15],1.66
same,glycan array binding signal (z-score),[16],-0.31
same,glycan array binding signal (z-score),[17],3.31
same,glycan array binding signal (z-score),[18],-0.244
same,glycan array binding signal (z-score),[19],-0.322
same,glycan array binding signal (z-score),[20],-0.307
same,glycan array binding signal (z-score),[21],-0.292
same,glycan array binding signal (z-score),Neu5Ac(a2-6)Gal,-0.257

# Reference: the supplement of paper PMC8728848
